In all, about 5,500 compounds went through this assay and about 2,000 (36%) were called active. About 18% were inconclusive and are not listed. No stated cut-off is given here; in the data, active means normalized growth mostly below about 0.91 (no sharp cut-off); inconclusive means no clear call, values can overlap the other calls; inactive means mostly above about 0.92. This is one part of the list.
Experiment: chemical genetic growth profiling, strain panel (AID 1159580);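 further: tested at 20 µM; growth read once vehicle control cultures reached saturation at 30 °C; 1 = growth at the plate median or of vehicle wells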
Conditions: growth OD

Measured: normalized growth

CCCCCC1C(=O)CCC1CC(=O)OC (stereo unspecified)
inactive: S. cerevisiae deletion strains, locus YJR043C, strain POL32, stronger effect = lower value 0.991 | S. cerevisiae deletion strains, locus YJR066W, strain TOR1, stronger effect = lower value 0.982 | S. cerevisiae deletion strains, locus YJR075W, strain HOC1, stronger effect = lower value 1.01 | S. cerevisiae deletion strains, locus YKL009W, strain mrt4, stronger effect = lower value 0.914 | S. cerevisiae deletion strains, locus YKL068W, stronger effect = lower value 0.952 | S. cerevisiae deletion strains, locus YKL085W, strain MDH1 (second series), stronger effect = lower value 0.96 | S. cerevisiae deletion strains, locus YKL085W, strain MDH1, stronger effect = lower value 0.96 | S. cerevisiae deletion strains, locus YKL160W, strain elf1, stronger effect = lower value 0.988 | S. cerevisiae deletion strains, locus YKR001C, strain vps1, stronger effect = lower value 0.951 | S. cerevisiae deletion strains, locus YKR026C, strain gcn3, stronger effect = lower value 0.976 | S. cerevisiae deletion strains, locus YKR091W, strain srl3, stronger effect = lower value 0.982 | S. cerevisiae deletion strains, locus YLL001W, strain dnm1, stronger effect = lower value 0.983 | S. cerevisiae deletion strains, locus YLL026W, stronger effect = lower value 0.981 | S. cerevisiae deletion strains, locus YLL041C, strain sdh2, stronger effect = lower value 0.982 | S. cerevisiae deletion strains, locus YLR027C, strain aat2, stronger effect = lower value 0.983 | S. cerevisiae deletion strains, locus YLR039C, strain RIC1, stronger effect = lower value 1.03 | S. cerevisiae deletion strains, locus YLR058C, strain SHM2, stronger effect = lower value 1 | S. cerevisiae deletion strains, locus YLR102C, strain apc9, stronger effect = lower value 0.956 | S. cerevisiae deletion strains, locus YLR113W, strain HOG1, stronger effect = lower value 0.942 | S. cerevisiae deletion strains, locus YLR221C, strain rsa3, stronger effect = lower value 0.985 | S. cerevisiae deletion strains, locus YLR258W, strain gsy2, stronger effect = lower value 0.981 | S. cerevisiae deletion strains, locus YLR262C, strain YPT6 (second series), stronger effect = lower value 1.02 | S. cerevisiae deletion strains, locus YLR262C, strain YPT6, stronger effect = lower value 1.05 | S. cerevisiae deletion strains, locus YLR268W, strain sec22, stronger effect = lower value 0.956 | S. cerevisiae deletion strains, locus YLR320W, strain mms22, stronger effect = lower value 0.97 | S. cerevisiae deletion strains, locus YLR330W, strain CHS5, stronger effect = lower value 0.97 | S. cerevisiae deletion strains, locus YLR342W, strain FKS1 (second series), stronger effect = lower value 1.08 | S. cerevisiae deletion strains, locus YLR342W, strain FKS1, stronger effect = lower value 0.984 | S. cerevisiae deletion strains, locus YLR357W, strain rsc2, stronger effect = lower value 0.947 | S. cerevisiae deletion strains, locus YLR370C, strain arc18, stronger effect = lower value 0.978 | S. cerevisiae deletion strains, locus YLR371W, strain rom2, stronger effect = lower value 0.958 | S. cerevisiae deletion strains, locus YLR384C, strain iki3, stronger effect = lower value 0.961 | S. cerevisiae deletion strains, locus YLR418C, strain cdc73, stronger effect = lower value 1.02 | S. cerevisiae deletion strains, locus YML016C, strain PPZ1, stronger effect = lower value 0.975 | S. cerevisiae deletion strains, locus YML032C, strain rad52, stronger effect = lower value 0.983 | S. cerevisiae deletion strains, locus YML120C, strain ndi1, stronger effect = lower value 0.994 | S. cerevisiae deletion strains, locus YML124C, strain tub3, stronger effect = lower value 0.941 | S. cerevisiae deletion strains, locus YMR058W, strain fet3, stronger effect = lower value 0.992 | S. cerevisiae deletion strains, locus YMR078C, strain ctf18, stronger effect = lower value 0.945 | S. cerevisiae deletion strains, locus YMR125W, strain sto1, stronger effect = lower value 0.971 | S. cerevisiae deletion strains, locus YMR129W, stronger effect = lower value 0.973 | S. cerevisiae deletion strains, locus YMR205C, strain PFK2, stronger effect = lower value 0.969 | S. cerevisiae deletion strains, locus YMR223W, strain ubp8, stronger effect = lower value 0.981 | S. cerevisiae deletion strains, locus YMR231W, strain pep5, stronger effect = lower value 0.97 | S. cerevisiae deletion strains, locus YMR263W, strain SAP30, stronger effect = lower value 1.02 | S. cerevisiae deletion strains, locus YMR307W, strain GAS1, stronger effect = lower value 1.24 | S. cerevisiae deletion strains, locus YNL067W, strain RPL9B, stronger effect = lower value 1.03 | S. cerevisiae deletion strains, locus YNL071W, strain lat1, stronger effect = lower value 0.988 | S. cerevisiae deletion strains, locus YNL153C, strain GIM3, stronger effect = lower value 1.02 | S. cerevisiae deletion strains, locus YNL183C, strain NPR1, stronger effect = lower value 0.928 | S. cerevisiae deletion strains, locus YNL209W, strain ssb2, stronger effect = lower value 0.983 | S. cerevisiae deletion strains, locus YNL233W, strain BNI4, stronger effect = lower value 1.04 | S. cerevisiae deletion strains, locus YNL248C, strain rpa49, stronger effect = lower value 0.967 | S. cerevisiae deletion strains, locus YNL250W, strain rad50, stronger effect = lower value 0.945 | S. cerevisiae deletion strains, locus YNL271C, strain bni1, stronger effect = lower value 0.937 | S. cerevisiae deletion strains, locus YNL298W, strain CLA4, stronger effect = lower value 0.966 | S. cerevisiae deletion strains, locus YNL307C, strain MCK1, stronger effect = lower value 0.97 | S. cerevisiae deletion strains, locus YNL322C, strain KRE1 (second series), stronger effect = lower value 0.981 | S. cerevisiae deletion strains, locus YNL322C, strain KRE1, stronger effect = lower value 0.988 | S. cerevisiae deletion strains, locus YNR049C, strain mso1, stronger effect = lower value 0.987 | S. cerevisiae deletion strains, locus YNR052C, strain pop2, stronger effect = lower value 0.978 | S. cerevisiae deletion strains, locus YOL012C, strain htz1 1.15 | S. cerevisiae deletion strains, locus YOL147C, strain pex11, stronger effect = lower value 0.965 | S. cerevisiae deletion strains, locus YOR001W, strain rrp6, stronger effect = lower value 0.977 | S. cerevisiae deletion strains, locus YOR061W, strain CKA2, stronger effect = lower value 0.99 | S. cerevisiae deletion strains, locus YOR069W, strain VPS5, stronger effect = lower value 0.978 | S. cerevisiae deletion strains, locus YOR070C, strain gyp1, stronger effect = lower value 0.972 | S. cerevisiae deletion strains, locus YOR080W, strain dia2, stronger effect = lower value 0.974 | S. cerevisiae deletion strains, locus YOR083W, strain WHI5, stronger effect = lower value 0.986 | S. cerevisiae deletion strains, locus YOR106W, strain vam3, stronger effect = lower value 1.03 | S. cerevisiae deletion strains, locus YOR136W, strain idh2, stronger effect = lower value 0.973 | S. cerevisiae deletion strains, locus YOR144C, strain elg1, stronger effect = lower value 0.963 | S. cerevisiae deletion strains, locus YOR184W, strain ser1, stronger effect = lower value 0.921 | S. cerevisiae deletion strains, locus YOR231W, strain MKK1, stronger effect = lower value 0.977 | S. cerevisiae deletion strains, locus YOR265W, strain rbl2, stronger effect = lower value 0.981 | S. cerevisiae deletion strains, locus YOR270C, strain vph1, stronger effect = lower value 0.997 | S. cerevisiae deletion strains, locus YOR290C, strain snf2, stronger effect = lower value 1 | S. cerevisiae deletion strains, locus YOR316C, strain cot1, stronger effect = lower value 0.952 | S. cerevisiae deletion strains, locus YPL051W, strain arl3, stronger effect = lower value 0.991 | S. cerevisiae deletion strains, locus YPL055C, strain LGE1, stronger effect = lower value 1 | S. cerevisiae deletion strains, locus YPL078C, strain atp4, stronger effect = lower value 0.975 | S. cerevisiae deletion strains, locus YPL106C, strain sse1, stronger effect = lower value 0.999 | S. cerevisiae deletion strains, locus YPL240C, strain hsp82, stronger effect = lower value 0.969 | S. cerevisiae deletion strains, locus YPL241C, strain CIN2, stronger effect = lower value 0.977 | S. cerevisiae deletion strains, locus YPL256C, strain CLN2, stronger effect = lower value 0.97 | S. cerevisiae deletion strains, locus YPR119W, strain clb2, stronger effect = lower value 0.939 | S. cerevisiae deletion strains, locus YPR141C, strain kar3, stronger effect = lower value 0.944 | S. cerevisiae deletion strains, locus YPR163C, strain tif3, stronger effect = lower value 0.963 | S. cerevisiae deletion strains, locus YPR167C, strain met16, stronger effect = lower value 0.959 | S. cerevisiae deletion strains, strain wtn01, stronger effect = lower value 0.962 | S. cerevisiae strains, strain wild type, stronger effect = lower value 1
